According to PubChem BioAssay (EPA / NIEHS):
Several values for one entry are separate records, joined by “and”; a condition that tells them apart may be missing. Identical values can stand only once. Records with an inconclusive call do not appear. Activity calls are given as the source filed them. The calls were made as follows: active = hit-call score of the fitted dose curve at least 0.9, where 1 is the maximum; inconclusive = response in the unintended direction; inactive = score below 0.9.

Experiments:
[1] = biological target: rat Monoamine Oxidase, MAO-B, Peripheral (MAOBP), Maob (gene 25750) (UniProt P19643); assay: NVS_ENZ_rMAOBP: NovaScreen (NVS) Enzymatic Assay for rat Monoamine Oxidase, MAO-B, Peripheral (MAOBP) (AID 2283242)
rat Monoamine Oxidase, MAO-B, Peripheral (MAOBP), Maob (gene 25750), sequence (P19643 whole entry, looked up): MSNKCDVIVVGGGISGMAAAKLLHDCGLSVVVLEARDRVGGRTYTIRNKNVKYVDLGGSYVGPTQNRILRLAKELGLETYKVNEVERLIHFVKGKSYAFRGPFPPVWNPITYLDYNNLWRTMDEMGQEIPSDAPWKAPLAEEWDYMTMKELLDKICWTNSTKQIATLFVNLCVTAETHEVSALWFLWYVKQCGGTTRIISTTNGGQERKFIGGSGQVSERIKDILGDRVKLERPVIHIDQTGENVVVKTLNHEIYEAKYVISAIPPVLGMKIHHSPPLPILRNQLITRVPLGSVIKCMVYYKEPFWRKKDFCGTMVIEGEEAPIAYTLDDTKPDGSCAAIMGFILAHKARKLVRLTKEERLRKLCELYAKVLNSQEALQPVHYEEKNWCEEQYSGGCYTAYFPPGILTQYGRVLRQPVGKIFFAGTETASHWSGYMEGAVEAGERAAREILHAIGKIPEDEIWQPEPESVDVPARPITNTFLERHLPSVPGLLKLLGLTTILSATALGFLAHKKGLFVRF

[2] = biological target: Adenosine receptor A1 (Bos taurus) (UniProt P28190); assay: NVS_GPCR_bAdoR_NonSelective: NovaScreen (NVS) G Protein-Coupled Receptor Assay for bovine Adenosine Receptor (AdoR), Non-selective Binding (AID 2283244)
Adenosine receptor A1 (Bos taurus), sequence (P28190 whole entry, looked up): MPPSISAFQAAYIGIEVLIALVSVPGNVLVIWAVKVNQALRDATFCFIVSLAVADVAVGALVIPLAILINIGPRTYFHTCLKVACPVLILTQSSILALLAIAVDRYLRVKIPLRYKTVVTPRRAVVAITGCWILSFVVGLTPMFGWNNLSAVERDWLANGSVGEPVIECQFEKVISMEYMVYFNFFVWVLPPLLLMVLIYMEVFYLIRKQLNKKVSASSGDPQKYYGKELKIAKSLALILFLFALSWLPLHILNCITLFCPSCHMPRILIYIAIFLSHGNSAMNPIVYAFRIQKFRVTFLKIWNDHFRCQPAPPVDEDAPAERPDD
Method: NVS_GPCR_bAdoR_NonSelective is a biochemical, single-readout assay that uses extracted gene-proteins from Bovine striatal membranes in a tissue-based cell-free assay. Measurements were taken 1 hour after chemical dosing in a 96-well plate.NVS_GPCR_bAdoR_NonSelective is one of one assay component(s) measured or calculated from the NVS_GPCR_bAdoR_NonSelective assay. It is designed to make measurements of radioligand binding, a form of binding reporter, as detected with scintillation counting signals by Filter-based radiodetection technology.Data from the assay component NVS_GPCR_bAdoR_NonSelective was analyzed into 1 assay endpoint. This assay endpoint, NVS_GPCR_bAdoR_NonSelective, was analyzed in the positive analysis fitting direction relative to DMSO as the negative control and baseline of activity. Using a type of binding reporter, loss-of-signal activity can be used to understand changes in the binding as they relate to the gene ADORA1. Furthermore, this assay endpoint can be referred to as a primary readout, because the performed assay has only produced 1 assay endpoint. To generalize the intended target to other relatable targets, this assay endpoint is annotated to the gpcr intended target family, where the subfamily is rhodopsin-like receptor.
Binding assays used specific radioligands (tritiated, iodinated) with non-radioactive competitive displacement ligands in agonist or antagonist protocols (as indicated) and various reference compounds and inhibitors to titrate specific binding to receptors and transporters. Most enzyme assays (CYPs, kinases, phosphatases, proteases, HDACs) used recombinant protein and specific substrates (fluorescence mostly, some colorimetric and radioactive) and inhibitors, followed by a biochemical separation of substrate and product. All assays for the biochemical HTS were initially run in duplicate at a single concentration (10 uM for CYP450 assays and 25 uM for all others). Assay-chemical combinations meeting a pre-defined threshold (e.g., 30% inhibition and other criteria defined below) were then run in singleton concentration-response format with maximum concentration of 20 uM for CYPs and 50 uM for all others. Each assay was run with positive and negative controls, and concurrent controls on every plate. The follow-up (secondary) screen tested active chemical-pairs in concentration series, as well as a few additional assays not tested in the primary screen, some selected negative inactives, and several cases re-run in the concentration series for confirmatory purposes.

[3] = biological target: rat Constitutive Nitric Oxide Synthase (CNOS), Nos1 (gene 24598) (UniProt P29476); assay: NVS_ENZ_rCNOS: NovaScreen (NVS) Enzymatic Assay for rat Constitutive Nitric Oxide Synthase (CNOS) (AID 2283236)
rat Constitutive Nitric Oxide Synthase (CNOS), Nos1 (gene 24598), sequence (P29476 whole entry, looked up): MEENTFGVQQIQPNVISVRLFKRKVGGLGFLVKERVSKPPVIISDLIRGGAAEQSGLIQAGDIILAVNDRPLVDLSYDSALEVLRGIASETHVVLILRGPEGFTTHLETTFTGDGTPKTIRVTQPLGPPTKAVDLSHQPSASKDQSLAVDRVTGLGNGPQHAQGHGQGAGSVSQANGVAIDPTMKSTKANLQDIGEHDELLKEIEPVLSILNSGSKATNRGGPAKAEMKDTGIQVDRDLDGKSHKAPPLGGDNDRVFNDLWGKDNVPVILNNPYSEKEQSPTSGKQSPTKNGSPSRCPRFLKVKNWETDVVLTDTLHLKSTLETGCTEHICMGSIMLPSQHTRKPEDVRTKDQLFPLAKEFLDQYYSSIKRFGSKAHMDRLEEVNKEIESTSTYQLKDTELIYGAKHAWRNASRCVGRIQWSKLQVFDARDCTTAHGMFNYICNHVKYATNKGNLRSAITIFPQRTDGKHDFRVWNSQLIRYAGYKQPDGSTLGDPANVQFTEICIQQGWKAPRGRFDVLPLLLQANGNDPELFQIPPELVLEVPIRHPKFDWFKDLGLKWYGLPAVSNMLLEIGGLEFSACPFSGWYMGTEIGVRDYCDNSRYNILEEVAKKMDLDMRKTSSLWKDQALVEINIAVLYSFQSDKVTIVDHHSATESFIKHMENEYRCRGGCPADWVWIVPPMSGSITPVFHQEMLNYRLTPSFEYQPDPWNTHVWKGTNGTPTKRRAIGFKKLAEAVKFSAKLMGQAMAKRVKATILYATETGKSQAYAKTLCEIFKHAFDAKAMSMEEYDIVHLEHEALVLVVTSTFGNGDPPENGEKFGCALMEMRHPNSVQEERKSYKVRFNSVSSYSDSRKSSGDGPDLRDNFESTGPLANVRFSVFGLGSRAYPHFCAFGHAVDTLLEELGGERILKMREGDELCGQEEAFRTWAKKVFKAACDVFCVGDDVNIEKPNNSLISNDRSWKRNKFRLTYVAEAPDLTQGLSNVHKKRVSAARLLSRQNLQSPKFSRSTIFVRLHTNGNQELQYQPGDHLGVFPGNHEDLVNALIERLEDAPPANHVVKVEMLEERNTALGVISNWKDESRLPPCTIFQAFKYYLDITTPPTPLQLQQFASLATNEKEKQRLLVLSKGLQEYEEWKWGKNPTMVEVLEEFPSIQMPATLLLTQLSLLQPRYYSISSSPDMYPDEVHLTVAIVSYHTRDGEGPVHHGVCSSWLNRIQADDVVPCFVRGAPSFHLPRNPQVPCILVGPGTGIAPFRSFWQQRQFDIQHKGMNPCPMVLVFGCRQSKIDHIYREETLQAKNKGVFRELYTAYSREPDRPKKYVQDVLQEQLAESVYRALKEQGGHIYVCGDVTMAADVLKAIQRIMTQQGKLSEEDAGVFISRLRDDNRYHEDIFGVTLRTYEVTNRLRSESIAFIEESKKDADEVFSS
Method in brief: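 Enzyme activity in rat brain membrane preparation, read 1 h after dosing by filter-based radiometric scintillation counting. Primary screen in duplicate at 25 uM; actives (e.g., ≥30% inhibition) then run in concentration-response up to 50 uM.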

[4] = test system: rat Monoamine Oxidase, MAO-A, Central (MAOAC), gene 29253; assay: NVS_ENZ_rMAOAC: NovaScreen (NVS) Enzymatic Assay for rat Monoamine Oxidase, MAO-A, Central (MAOAC) (AID 2283243);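 also: potency refers to inhibition seen as signal drop below DMSO baseline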
Method in brief: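 Rat brain tissue extract used as enzyme source in a cell-free radiometric assay, read by scintillation counting 1.5 hours after dosing. Loss of signal relative to DMSO baseline scored; primary screen at 25 uM in duplicate, actives followed up in concentration series.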

[5] = test system: bovine Angiotensin II Receptor Type 2 (AT2), gene 407157; assay: NVS_GPCR_bAT2: NovaScreen (NVS) G Protein-Coupled Receptor Assay for bovine Angiotensin II Receptor Type 2 (AT2) (AID 2283240)
Method in brief: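 Radioligand displacement on bovine cerebellar membranes, 1 hour incubation, filter-based scintillation counting; loss of signal vs DMSO. Duplicate single-point screen at 25 uM, then concentration-response to 50 uM maximum.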

[6] = test system: rat Monoamine Oxidase, MAO-A, Peripheral (MAOAP), gene 29253; assay: NVS_ENZ_rMAOAP: NovaScreen (NVS) Enzymatic Assay for rat Monoamine Oxidase, MAO-A, Peripheral (MAOAP) (AID 2283237)
Method in brief: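 Rat liver mitochondrial membranes served as the MAO-A source, with enzyme activity measured by radiometric scintillation counting 1.17 hours after dosing. Loss of signal was fitted against DMSO; primary screen used 25 uM in duplicate, follow-up used concentration series.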

[7] = biological target: rat Monoamine Oxidase, MAO-B, Central (MAOBC), Maob (gene 25750) (UniProt P19643); assay: NVS_ENZ_rMAOBC: NovaScreen (NVS) Enzymatic Assay for rat Monoamine Oxidase, MAO-B, Central (MAOBC) (AID 2283238)
rat Monoamine Oxidase, MAO-B, Central (MAOBC), Maob (gene 25750), sequence (P19643 whole entry, looked up): as the sequence (P19643 whole entry, looked up) above
Method in brief: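 Rat brain tissue extract served as the cell-free MAO-B source; enzyme activity was read by scintillation counting 1.17 hours after compound addition. Loss of signal versus DMSO baseline was fitted; primary single-concentration screen at 25 uM, follow-up concentration-response up to 50 uM.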

[8] = biological target: sheep Cyclooxygenase-1 (Cox1), PTGS1 (gene 443551) (UniProt P05979); assay: NVS_ENZ_oCOX1: NovaScreen (NVS) Enzymatic Assay for sheep Cyclooxygenase-1 (Cox1) (AID 2283239);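 also: actives reduce cyclooxygenase activity so potencies are for inhibitors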
sheep Cyclooxygenase-1 (Cox1), PTGS1 (gene 443551), sequence (P05979 whole entry, looked up): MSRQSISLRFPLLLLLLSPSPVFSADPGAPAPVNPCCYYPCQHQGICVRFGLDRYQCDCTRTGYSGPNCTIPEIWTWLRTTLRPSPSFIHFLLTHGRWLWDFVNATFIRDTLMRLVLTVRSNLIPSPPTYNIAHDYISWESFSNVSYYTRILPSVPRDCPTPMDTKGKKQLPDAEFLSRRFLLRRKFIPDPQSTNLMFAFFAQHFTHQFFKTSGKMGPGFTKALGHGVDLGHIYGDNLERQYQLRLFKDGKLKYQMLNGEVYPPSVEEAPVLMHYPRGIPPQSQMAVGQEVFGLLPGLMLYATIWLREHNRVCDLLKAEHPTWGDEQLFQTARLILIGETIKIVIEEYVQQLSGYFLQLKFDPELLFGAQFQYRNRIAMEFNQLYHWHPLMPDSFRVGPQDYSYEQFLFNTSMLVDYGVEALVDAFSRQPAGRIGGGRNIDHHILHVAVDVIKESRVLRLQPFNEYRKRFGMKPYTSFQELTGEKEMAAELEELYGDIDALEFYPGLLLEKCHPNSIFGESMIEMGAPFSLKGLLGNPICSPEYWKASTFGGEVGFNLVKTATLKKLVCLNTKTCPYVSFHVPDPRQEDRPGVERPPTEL
Method in brief: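 Tested in duplicate at 25 uM, then in concentration series if active, against seminal vesicle extract from sheep. Enzyme activity was measured colorimetrically at 0.66 hour and normalised to DMSO.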

[9] = biological target: bovine Dopamine Receptor (DR), Non-selective Binding, DRD1 (gene 281125) (UniProt Q95136); assay: NVS_GPCR_bDR_NonSelective: NovaScreen (NVS) G Protein-Coupled Receptor Assay for bovine Dopamine Receptor (DR), Non-selective Binding (AID 2283241)
bovine Dopamine Receptor (DR), Non-selective Binding, DRD1 (gene 281125), sequence (Q95136 whole entry, looked up): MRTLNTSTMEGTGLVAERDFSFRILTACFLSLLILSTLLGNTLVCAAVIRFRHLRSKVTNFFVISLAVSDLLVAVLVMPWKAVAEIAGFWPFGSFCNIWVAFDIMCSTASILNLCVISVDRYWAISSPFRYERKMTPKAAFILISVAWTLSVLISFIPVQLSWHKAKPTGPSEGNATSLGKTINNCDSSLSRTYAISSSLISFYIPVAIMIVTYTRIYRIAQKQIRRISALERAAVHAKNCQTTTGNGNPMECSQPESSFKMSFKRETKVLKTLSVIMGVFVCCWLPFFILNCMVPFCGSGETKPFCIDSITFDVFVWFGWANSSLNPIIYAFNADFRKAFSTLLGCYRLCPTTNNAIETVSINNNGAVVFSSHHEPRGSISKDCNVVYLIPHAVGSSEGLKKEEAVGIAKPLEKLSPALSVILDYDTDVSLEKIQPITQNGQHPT
Method in brief: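 Bovine striatal membranes; radioligand displacement read by filtration and scintillation counting 1 h after dosing, loss of signal vs DMSO. Screened in duplicate at 25 uM, then concentration-response for hits.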

[10] = biological target: rat Catechol-O-Methyl Transferase (COMT), Comt (gene 24267) (UniProt P22734); assay: NVS_ENZ_rCOMT: NovaScreen (NVS) Enzymatic Assay for rat Catechol-O-Methyl Transferase (COMT) (AID 2283235)
rat Catechol-O-Methyl Transferase (COMT), Comt (gene 24267), sequence (P22734 whole entry, looked up): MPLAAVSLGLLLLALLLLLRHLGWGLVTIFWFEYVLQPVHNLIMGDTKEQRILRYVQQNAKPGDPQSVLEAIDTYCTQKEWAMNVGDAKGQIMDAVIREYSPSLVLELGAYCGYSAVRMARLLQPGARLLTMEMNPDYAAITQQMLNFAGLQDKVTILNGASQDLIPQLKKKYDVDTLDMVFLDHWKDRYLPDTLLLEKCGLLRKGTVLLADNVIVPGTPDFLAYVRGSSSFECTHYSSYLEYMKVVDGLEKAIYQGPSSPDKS
Method in brief: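 Cell-free enzyme activity with protein extracted from rat dorsal striatum, measured by HPLC with absorbance detection. Compounds screened at 25 uM in duplicate; actives then run in concentration-response up to 50 uM, loss of signal versus DMSO.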

Question: How did the outcome [1] turn out when `Nc1nc(N)nc(NC2CC2)n1` was run?
Answer: inactive

Question: `CCOC(=O)CC(SP(=O)(OC)OC)C(=O)OCC` (configuration not stated) was tested. Which outcome [2] did it give?
Answer: inactive

Question: How did the outcome [3] turn out when `CC(C)[C@H](C(=O)O[C@H](C#N)c1cccc(Oc2ccccc2)c1)c1ccc(Cl)cc1` was run?
Answer: inactive

Question: How did the AC50 [3] turn out when `CCCCSP(=O)(SCCCC)SCCCC` was run?
Answer: 6.6 µM (active)

Question: `CC(=NC#N)N(C)Cc1ccc(Cl)nc1` was tested. Which AC50 [4] did it give?
Answer: 13.3 µM (active)

Question: How did the outcome [5] turn out when `CON=C(C(=O)OC)c1ccccc1CON=C(C)c1cccc(C(F)(F)F)c1` was run?
Answer: inactive

Question: `Nc1c(Cl)cc([N+](=O)[O-])cc1Cl` was tested. Which outcome [3] did it give?
Answer: inactive

Question: And the AC50 [6]?
Answer: 18 µM (active)

Question: And the AC50 [7]?
Answer: 15.3 µM (active)

Question: And the AC50 [1]?
Answer: 39.8 µM (active)

Question: What about the AC50 [4] of the same molecule?
Answer: 15.6 µM (active)

Question: How did the outcome [1] turn out when `FC(F)C(F)(F)OCC(Cn1cncn1)c1ccc(Cl)cc1Cl` (configuration not stated) was run?
Answer: inactive

Question: Which AC50 [8] does the source give for `CC(C)=CC1C(C(=O)OCN2C(=O)C3=C(CCCC3)C2=O)C1(C)C` (configuration not stated) here?
Answer: 4.96 µM (active)

Question: `Cc1cc(C2CC2)nc(Nc2ccccc2)n1` was tested. Which AC50 [2] did it give?
Answer: 25 µM (active)

Question: How did the AC50 [2] turn out when `CCNc1nc(Cl)nc(NC(C)(C)C#N)n1` was run?
Answer: 13.3 µM (active)

Question: `CSC1=N[C@@](C)(c2ccccc2)C(=O)N1Nc1ccccc1` was tested. Which outcome [7] did it give?
Answer: inactive

Question: What does the source list for `CCCCOC(=O)c1ccccc1C(=O)O`?
Answer: outcome [8]: inactive; outcome [9]: inactive

Question: How did the outcome [1] turn out when `CC(C1CC1)C(O)(Cn1cncn1)c1ccc(Cl)cc1` (configuration not stated) was run?
Answer: inactive

Question: Which outcome [7] does the source give for `COP(=O)(OC)OC(Br)C(Cl)(Cl)Br` (configuration not stated) here?
Answer: inactive

Question: What about the AC50 [2] of the same molecule?
Answer: 25 µM (active)

Question: How did the AC50 [7] turn out when `CSc1nnc(C(C)(C)C)c(=O)n1N` was run?
Answer: 16.8 µM (active)

Question: What about the outcome [1] of the same molecule?
Answer: inactive

Question: Which AC50 [6] does the source give for `C[Si](Cn1cncn1)(c1ccc(F)cc1)c1ccc(F)cc1` here?
Answer: 25 µM (active)

Question: And the AC50 [4]?
Answer: 34 µM (active)

Question: For `CCOP(=S)(OCC)Oc1ccc([N+](=O)[O-])cc1`, which outcome [9] is on record?
Answer: inactive

Question: How did the outcome [4] turn out when `CCc1cccc(C)c1N(C(=O)CCl)C(C)COC` (configuration not stated) was run?
Answer: inactive

Question: How did the outcome [8] turn out when `CCCSP(=O)(OCC)SCCC` was run?
Answer: inactive

Question: What does the source list for `CC[C@H](C)[C@H]1O[C@]2(C=C[C@@H]1C)C[C@@H]1C[C@@H](C/C=C(\C)[C@@H](O[C@H]3C[C@H](OC)[C@@H](O[C@H]4C[C@H](OC)[C@@H](NC)[C@H](C)O4)[C@H](C)O3)[C@@H](C)/C=C/C=C3\CO[C@@H]4[C@H](O)C(C)=C[C@@H](C(=O)O1)[C@]34O)O2`?
Answer: outcome [6]: inactive; outcome [7]: inactive; outcome [5]: inactive; outcome [4]: inactive

Question: `CCCCN(CC)c1c([N+](=O)[O-])cc(C(F)(F)F)cc1[N+](=O)[O-]` was tested. Which outcome [3] did it give?
Answer: inactive

Question: For `Cc1nn(-c2cc(NS(C)(=O)=O)c(Cl)cc2Cl)c(=O)n1C(F)F`, which outcome [1] is on record?
Answer: inactive

Question: `S=C1NCCN1` was tested. Which outcome [1] did it give?
Answer: inactive

Question: With `CCC(=O)Nc1ccc(Cl)c(Cl)c1` as the molecule, how does the AC50 [6] read?
Answer: 6.9 µM (active)

Question: And the AC50 [7]?
Answer: 13 µM (active)

Question: And the AC50 [1]?
Answer: 25 µM (active)

Question: And the AC50 [4]?
Answer: 15.3 µM (active)

Question: Which outcome [3] does the source give for `COP(=O)(NC(C)=O)SC` (configuration not stated) here?
Answer: inactive

Question: With `CC1(C(=O)Nc2ccc(O)c(Cl)c2Cl)CCCCC1` as the molecule, how does the outcome [4] read?
Answer: inactive

Question: Which AC50 [2] does the source give for `CSc1nc(NC(C)C)nc(NC(C)C)n1` here?
Answer: 5.37 µM (active)

Question: For `CN(C)[C@@H]1C(=O)C(C(N)=O)=C(O)[C@@]2(O)C(=O)C3=C(O)c4c(O)cccc4[C@@](C)(O)[C@H]3[C@H](O)[C@@H]12`, which AC50 [10] is on record?
Answer: 3.33 µM (active) and 1.72 µM (active)

Question: What about the AC50 [3] of the same molecule?
Answer: 5.33 µM (active)

Question: How did the outcome [1] turn out when `O=c1ccc(=O)[nH][nH]1` was run?
Answer: inactive

Question: What does the source list for `CN(C)C(=O)Nc1cccc(C(F)(F)F)c1`?
Answer: AC50 [6]: 25 µM (active); AC50 [4]: 29.7 µM (active)
